The structures appear in SMILES notation. The whole screen tested about 390,000 compounds, of which about 150 (0.038%) were called active. A call without a number means that no potency is given here. Not shown: some 3% with an inconclusive outcome. The call rests on the fitted dose curve; in most records, active means well fitted inhibition curve with a large enough effect; inconclusive means small, poorly fitted or top-dose-only effect; inactive means no such curve, though single readings can be large or run the other way. The sample as a whole holds a higher share of actives than the screen did.
Potency means the concentration at half of the fitted maximal effect.

For this test, the target named is Regulator of G-protein signaling 4 (Homo sapiens) (UniProt P49798). The test can be described thus: Inhibitors of Regulator of G Protein Signaling (RGS) 4: qHTS. Further: nearly all actives have a fitted effect of over 75% in size. The conditions noted are these: Transcreener GDP fluorescence polarization, RGS4-accelerated GTP hydrolysis; series mostly up to 114 µM. The text has this: G-protein-coupled receptors (GPCRs) are well-established targets for drug discovery and development. Members of the "regulator of G-protein signaling" (RGS)-protein superfamily have recently emerged as critical modulators of specific GPCR signaling pathways. […] Combining specific RGS domain inhibitors with existing GPCR agonists should potentiate cellular responses and could also increase the specificity of action of existing therapeutics. Small molecule modulators of RGS domain activity should also have clinical utility in inhibiting or potentiating the actions of endogenous GPCR agonists. In particular, the diversity of RGS proteins with highly localized and dynamically regulated distributions in the human brain makes this family of proteins attractive targets for pharmacotherapy of central nervous system (CNS) disorders such as Parkinson's disease, schizophrenia, and anxiety.
Chain of Regulator of G-protein signaling 4 (Homo sapiens) (P49798 whole entry, looked up, the tested form may be a part): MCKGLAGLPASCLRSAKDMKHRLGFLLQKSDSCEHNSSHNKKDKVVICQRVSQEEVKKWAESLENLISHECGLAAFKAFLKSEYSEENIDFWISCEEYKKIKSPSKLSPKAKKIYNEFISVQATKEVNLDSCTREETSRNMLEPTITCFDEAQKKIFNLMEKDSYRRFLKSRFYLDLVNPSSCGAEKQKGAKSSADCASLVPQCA
This assay was used to screen the NIH Molecular Libraries Small Molecule Repository (MLSMR) in order to identify a small molecule that inhibits RGS4.
NIH Chemical Genomics Center [NCGC]
NIH Molecular Libraries Probe Centers Network [MLPCN]
Assay Submitter (PI): David Siderovski, University of North Carolina Chapel Hill (School of Medicine)
Two microliters of 500nM (2x working concentration) is dispensed into black medium-binding solid-bottom Kalypsys plates. Then with the Kalypsys pintool 23nl of control and compounds are transferred; the control compound is […] CCG-4986 (working concentration). After a 10 minute incubation at room temperature 2ul of antibody is added with the Kalypsys dispenser; (-)RGS4/Transcreener GDP solution in columns 3 and 4 which consisted of 10nM (2x working concentration) Alexa633, 20uM GTP, and 20 ug/ml GDP antibody and (+)RGS4/Transcreener GDP solution in columns 1,2, and 5 to 48 which consists of 900nM RGS4 (2x working concentration), 10nM Alexa633, 20 ug/ml GDP antibody. The plate is centrifuged at 1000 RPM for 15 seconds to remove any possible bubbles and then incubated for 5 minutes at ambient room temperature. An initial fluorescent polarization read (620 nm/688 nm) is performed on the Envision before the plate is incubated for 90 minutes at 30 deg C at a relative humidity of 80%. The plate is once more centrifuged at 1000 RPM for 15 seconds and another Envision fluorescent polarization (620 nm/688 nm) read is carried out.
On the technique in general: Quantitative high-throughput screening tests each substance at several concentrations.
Regarding `CCN(CC)/[N+]([O-])=N/Oc1cc(O/[N+]([O-])=N/N2CCCC2CO)c([N+](=O)[O-])cc1[N+](=O)[O-]` (stereo not drawn), the Potency result was “inactive”.
In the case of `Cc1ccccc1CSCCNC(=O)C1CCN(S(=O)(=O)Cc2ccccc2)CC1`, the Potency entry was “inactive”.
For the compound `COc1ccc(OC)c(-n2nnc(-c3nc(-c4cc(OC)c(OC)c(OC)c4)no3)c2C)c1`, the Potency result is “inactive”.
In the case of `O=C(Cn1nc(Cc2cccnc2)c2ccccc2c1=O)N1CCN(c2ccccc2F)CC1` it was “inactive”; in that of `Cc1ccc(C)c(S(=O)(=O)n2nc(C)c(S(=O)(=O)N3CCC(C)CC3)c2C)c1`, “inactive”; in that of `O=C(NCc1ccccc1)c1cccc(NC(=O)N2CCSc3ncccc32)c1`, “inactive”.
With `Cc1ccc(Nc2ccc3cc(S(=O)(=O)N4CCCCC4)ccc3n2)cc1F`, the Potency result is “inactive”.
As for `COc1ccc(-c2noc(CSc3nnc(-c4ccccc4)n3-c3ccc(F)cc3)n2)c(OC)c1`, the Potency result is “inactive”.
For `CCCCCCCCCCCC(=O)O`, the Potency entry is “inactive”.
On to `COCCNC(=O)c1cc(-c2cccc(Cl)c2)on1`, for which the Potency result is “inactive”.
For the compound `COc1ccccc1-c1nnc(SCC(N)=O)o1`, the Potency entry was “inactive”.
As for `CCOC(=O)c1[nH]c(C)c(CCC(=O)NCc2ccccc2C)c1C`, the Potency result is “inactive”.
Take `O=C(NCCCO)c1nn(-c2ccc(Cl)cc2)nc1CO`: the Potency entry was “inactive”.
For `Cc1cccc(CCNC(=O)c2ccc3c(c2)nc2n3CCC(C)C2)c1` (stereo not drawn), the Potency entry is “inactive”.
As for `Cc1csc(-c2nc3ccccc3n2C)n1`, the Potency entry is “inactive”.
For `COc1cc(OC)c2c(C)cc(=O)oc2c1C(CCN1CCCCC1)c1ccc(N(C)C)cc1` (stereo not drawn) the value was “inactive”; for `CCc1ccc(CN(Cc2ccco2)C(=O)c2ccccc2Cl)cc1`, “inactive”.
In the case of `COc1ccc(OC)c(NC(=O)C2CCCN(S(=O)(=O)c3ccc4c(c3)CCCC(=O)N4)C2)c1` (stereo not drawn), the Potency entry was “inactive”.
With `COC(=O)c1ccc(C2C(C(=O)Nc3ccccc3)=C(C)Nc3nc4ccccc4n32)cc1` (stereo not drawn), the Potency result was “inactive”.
Regarding `CC1CCCN(S(=O)(=O)c2ccc3[nH]c(=O)cc(C(=O)NCCc4ccc(Cl)cc4)c3c2)C1` (stereo not drawn), the Potency entry is “inactive”.
Take `CC(N)(C(=O)O)c1ccc(-c2nn[nH]n2)cc1` (stereo not drawn): the Potency result is “inactive”.
In the case of `COc1ccc(Cn2c(=O)[nH]c3cc(C(=O)N4CCN(C(=O)c5ccco5)CC4)ccc3c2=O)cc1` it was “inactive”; in that of `COc1ccccc1N1CCN(C[C@@H]2CN3C(=O)N(C)c4ccccc4C3=N2)CC1`, “inactive”.
In the case of `COc1ccc(CN(Cc2ccccc2)C(=O)c2ccc(O)cc2)cc1COc1ccc(NC(C)=O)cc1`, the Potency result is “inactive”.
For `CN(C)c1cc2c(Nc3ccc4c(cnn4Cc4ccccc4)c3)ncnc2cn1`, the Potency result is “inactive”.
For `COc1cccc(CN2CCc3nc(SCC(=O)Nc4ccccc4)[nH]c(=O)c3C2)c1`, the Potency entry is “inactive”.
Take `O=C(NCCc1ccc(Cl)cc1)C1CCCN1C(=O)NCc1ccccc1` (stereo not drawn): the Potency entry is “inactive”.
As to `Nc1ccc2c3c(cccc13)C(=O)NC2=O`, the Potency result was “inactive”.
Consider `Cc1ccc(C)n1-c1nnc(N2CCC(C(=O)NCc3ccccc3Cl)CC2)s1`, for which the Potency entry was “inactive”.
For the compound `CCc1ccccc1NC(=O)N1CCC2(CC1)Oc1ccccc1C(=O)N2Cc1ccccc1F`, the Potency result was “inactive”.
As to `COC(=O)c1ccccc1NC(=O)Cn1c(=O)n(-c2cccc(C(F)(F)F)c2)c(=O)c2c(C)c(C)sc21`, the Potency result was “inactive”.
In the case of `Cc1ccc(Nc2nnc(-c3ccc(C)c(S(=O)(=O)N4CCCCC4)c3)c3ccccc23)cc1` it was “inactive”; in that of `C#CCCCCCCCCCCCCCCCC(=O)O`, “inactive”; in that of `Cc1ccc(SCC(CC(C)C)N2CCN(CCc3ccccc3)CCC2=O)cc1` (stereo not drawn), “inactive”.
As for `Cc1ccccc1CNC(=O)c1cccc(NC(=O)c2nsc3ccccc23)c1`, the Potency entry was “inactive”.
Take `CCOc1ccc(NC(=O)CSc2nnc3c(n2)[nH]c2ccc(S(=O)(=O)N4CCOCC4)cc23)cc1`: the Potency result was “inactive”.
Take `S=C(Nc1ccc(Cl)cc1Cl)N1CCCC1`: the Potency entry is “inactive”.
As to `COc1ccc(-c2ccc(C3C4C=CCCC4(C)C(=O)N3Cc3ccccc3)c(F)c2)cc1OC` (stereo not drawn), the Potency result was “inactive”.
For `C=CCCN(C(Cc1ccccc1)C(=O)OC)S(=O)(=O)c1cc(Br)ccc1Br` (stereo not drawn) the value was “inactive”.
For the compound `Cc1cccc(NC(=O)CN(c2ccc(C(C)C)cc2)S(=O)(=O)c2c(C)nn(C)c2C)c1C`, the Potency entry is “inactive”.
With `Cc1oc2ccc(O)c(CN3CCC(C)CC3)c2c1C(=O)Nc1ccccc1`, the Potency entry was “inactive”.
For the compound `O=C(COc1ccc(Cl)cc1)Nc1ccc(-c2nc3cc(Cl)ccc3o2)c(O)c1`, the Potency result is “inactive”.
With `Cc1ccc(Cn2c(C)c3cnn(CC(=O)NCc4ccccc4)c(=O)c3c2C)cc1`, the Potency entry is “inactive”.
Regarding `CCCN1CCC(=O)N(C(CSc2ccc(OC)cc2)Cc2ccccc2)CC1` (stereo not drawn), the Potency entry is “inactive”.
With `Cc1ccc(NC(=O)c2cccc(N(C)C)c2)cc1NC(=O)c1ccc(O)cc1`, the Potency result is “inactive”.
Regarding `CCc1cc2c(cc3c(=O)n(CC(=O)N4CCN(c5cc(Cl)ccc5C)CC4)nc(CC)n32)s1`, the Potency result is “inactive”.
In the case of `Cn1c(=O)c2c(nc(SCC(=O)Nc3ccc(F)cc3)n2Cc2ccccc2)n(C)c1=O` it was “inactive”; in that of `CCCc1nn2c(=O)cc(COC(=O)c3ccc(NC(=O)COc4ccc(F)cc4)cc3)nc2s1`, “inactive”.
Turning to `COc1ccccc1C(=O)NCCn1cc(SCc2ccccc2Cl)c2ccccc21`, the Potency entry was “inactive”.
Turning to `CCN(CC)CCNC(=O)CN1N=C(c2ccc(OC)cc2)CCC1=O`, the Potency entry was “inactive”.
In the case of `Cc1cc2c(cc3c(SCc4cccc(Cl)c4)nnc(C)n32)o1`, the Potency entry was “inactive”.
For `COc1ccc(OC)c(NC(=O)CSC2=Nc3ccccc3C3=NC(CC(=O)NCc4ccc(F)cc4)C(=O)N23)c1` (stereo not drawn) the value was “inactive”; for `Cc1ccc2oc3c(c(=O)c2c1)C(c1ccc(O)cc1)N(Cc1ccc2c(c1)OCO2)C3=O` (stereo not drawn), “inactive”; for `Cc1ccc(NC(=O)CCCn2c(=O)c3cccn3c3ccccc32)cc1Cl`, “inactive”.
As for `O=[N+]([O-])c1ccc(S(=O)(=O)N2CCN(c3nc(-c4ccccc4)nc4ccccc34)CC2)cc1`, the Potency result is “inactive”.
In the case of `COc1cc(CN(CC2CCCO2)C(=O)c2ccccc2F)cc(OC)c1OC` (stereo not drawn), the Potency entry is “inactive”.
Take `O=C(Nc1ccccc1)N[C@H]1C[C@H](C(=O)O)Nc2cc(Cl)cc(Cl)c21`: the Potency entry was “inactive”.
Consider `CCCNC(=O)C(CC)n1nc(CC)n2c(cc3oc(C)cc32)c1=O` (stereo not drawn), for which the Potency entry is “inactive”.
Consider `OCCNc1ncnc2oc(-c3ccco3)c(-c3ccco3)c12`, for which the Potency entry was “inactive”.
For `CCn1cc(C(=O)NCCc2ccccc2)c(=O)c2cc(S(=O)(=O)N3CCCCCC3)ccc21` the value was “inactive”; for `O=C(c1cccc(Br)c1)N1CCN(Cc2cc(=O)n3nc(-c4ccccc4)sc3n2)CC1`, “inactive”.
For `CCCCC/C=C\CC1OC1CCCCCCCC(=O)O` (stereo not drawn) the value was 37.7 µM (active).
Turning to `CCn1c2ccccc2c2cc(NC(=O)COc3ccc(C)cc3C)ccc21`, the Potency entry was “inactive”.

The record behind these values is PubChem BioAssay AID504845 (National Center for Advancing Translational Sciences (NCATS), 2011).
